The values that follow come from PubChem BioAssay AID836 (Columbia University Molecular Screening Center, 2007).

Hit rate of the full screen: of about 91,000 compounds, about 160 (0.18%) were called active. What follows is part of a selection rich in actives, with near analogues and random picks from the rest. A number with no mark means an inactive call.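 How the source made its calls: active means inhibition above the batch mean plus 3 SD and confirmed as a hit by visual image inspection (cut at about 30% in these data, passing the limit was not always enough); inconclusive means above the inhibition threshold but rejected on visual inspection; inactive means the rest.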

This test can be described thus: modifiers of F-actin cytoskeleton organization, primary screen, imaging, HUVEC, phalloidin staining, high-content imaging (AID 836). The note with it: HUVEC TNFa F-actin phalloidin imaging, at 2 µM, hits give high values.
Regarding `O=C(Nc1ccc(-n2ccnc2P(=O)(O)c2ccccc2)cc1)c1ccccc1Br`, the inhibition was -15.1%.

For the compound `COc1ccc(-c2csc3nc(-c4ccccc4F)oc(=O)c23)cc1OC`, the inhibition is -3.2%.

With `CC(C(=O)Nc1ccc(F)c(F)c1F)N1CCCCCC1` (centres undefined), the inhibition was 9.4%.

Turning to `Cc1nn(-c2ccccc2)c(Cl)c1C(=O)Nc1ccccc1`, the inhibition was -7.8%.

Regarding `Cc1c(Nc2cc(N3CCCC(C)C3)c3nonc3c2[N+](=O)[O-])c(=O)n(-c2ccccc2)n1C` (centres undefined), the inhibition is 3.1%.

`Cc1cccc(NC(=S)N2CCC(c3nc4ccccc4s3)CC2)c1`: the inhibition was -9.4%.

For the compound `Cc1[nH]c2ccccc2c1C(=O)COC(=O)C(C)C`, the inhibition is -13%.

On to `O=C(NC1CCN(C(=S)NCc2ccco2)CC1)c1ccc(F)cc1`, for which the inhibition is 9.8%.

Turning to `Cc1c(Br)c([N+](=O)[O-])nn1C(C)C(=O)Nc1nccs1` (centres undefined), the inhibition is 7.3%.

For the compound `N#CC1=C(N)N(c2ccc(F)cc2)C(=O)C1`, the inhibition was -25.3%.

With `COc1nc(-c2ccc(Cl)cc2)ccc1-c1noc(-c2cccs2)n1`, the inhibition was 19.6%.

Turning to `CCOC(=O)Cn1c(SC)nc2sc3c(c2c1=O)CC(C)(C)OC3`, the inhibition is 81.7% (active).

In the case of `Cc1cccc(C)c1NC(=O)c1ccc(CN2CCc3ccccc3C2)cc1`, the inhibition is -19.9%.

As for `N=c1oc2ccccc2cc1C(=O)N/N=C/c1ccccc1`, the inhibition is -3.7%.

For the compound `O=C1COc2ccc(NC(=O)N3CCN(c4ccc(F)cc4)CC3)cc2N1`, the inhibition is -1.9%.

For `O=C(CNC(=O)c1cc2c(s1)CCC2)Nc1ccccc1Br`, the inhibition is 9.1%.

On to `O=C1c2oc3ccc(Br)cc3c(=O)c2C(c2cccc(F)c2)N1CCO` (centres undefined), for which the inhibition is 7.4%.

On to `N#C/C(=C(/O)COc1cccc2ccccc12)c1nc2ccccc2[nH]1`, for which the inhibition was -7.4%.

As to `Cc1cc(C)cc(OCC(=O)Nc2nc3ccc([N+](=O)[O-])cc3s2)c1`, the inhibition was -19.8%.

Take `O=C(CN1CCCCCC1)Nc1ccc(Br)cc1Br`: the inhibition was 12.8%.

On to `Nc1c(-c2ccc(F)cc2)cnc2ncnn12`, for which the inhibition was 21.9%.

`COc1ccc(/C=C(/NC(=O)c2ccc(C)cc2)c2nc3ccccc3[nH]2)cc1OC`: the inhibition was 24.6%.

As to `COc1ccccc1NC(=O)c1ccc2nc(N3C(=O)CCC3=O)sc2c1`, the inhibition was 19.2%.

For the compound `COc1ccc(CN(C(=O)CSc2nnc(-c3ccc(OC)c(OC)c3)o2)c2ccc(F)cc2)cc1`, the inhibition was 15.5%.

With `COc1cccc(C(=O)NNC(=O)c2ccccc2Br)c1`, the inhibition is -16.2%.

In the case of `C=CCNC(=S)NNc1ncnc2sc3c(c12)CC(C)(C)OC3`, the inhibition is -11.6%.

Turning to `O=C(Nc1ccc(Cl)cc1)OCc1cc(-c2ccccc2)on1`, the inhibition was -6.9%.

`O=C(NN1C(=O)C2C3C=CC(C4CC34)C2C1=O)c1ccc(Cl)cc1` (centres undefined): the inhibition was -3.8%.

Turning to `c1ccc(C2CCC(N3CCC(N4CCCCC4)CC3)CC2)cc1` (centres undefined), the inhibition is 26.6%.

On to `c1ccc2c(CSCc3nc4ccccc4[nH]3)cccc2c1`, for which the inhibition was -12.1%.

As for `O=C(Nc1ccccc1)O/N=C1\CCCCC1c1ccc([N+](=O)[O-])cc1[N+](=O)[O-]` (centres undefined), the inhibition was -8.4%.

In the case of `O=C(Nc1ncc2c(n1)CC(c1ccco1)CC2=O)c1ccc(Cl)cc1` (centres undefined), the inhibition was 100% (active).

Consider `COc1ccc(O)c(C=Nc2cc(C)on2)c1`, for which the inhibition was 73.6% (active).

As for `CC(=O)c1cn(CCCCCCCCCCn2cc(C(C)=O)c(=O)[nH]c2=O)c(=O)[nH]c1=O`, the inhibition was 6.8%.

Regarding `O=C(CSc1ccc(/C=N/NC(=O)c2cccc(F)c2)o1)Nc1ccccc1`, the inhibition was 1.1%.

On to `C=CCOc1c2ccc(C(=O)N(CC)c3ccc(OC)cc3)cc2nn1C`, for which the inhibition was 12.9%.

With `COCCCNC(NC(=O)c1ccc(C)cc1)C(Cl)(Cl)Cl` (centres undefined), the inhibition was -4.7%.

For `COc1cccc(NC(=O)c2nn(C34CC5CC(CC(C5)C3)C4)cc2[N+](=O)[O-])c1`, the inhibition is 14%.

As to `NC(=O)C1(N2CCCCC2)CCN(C(=S)Nc2ccc(Cl)cc2)CC1`, the inhibition was -20.4%.

With `O=C(Nc1nc(-c2ccncc2)cs1)C1COc2ccccc2O1` (centres undefined), the inhibition is 55.6% (active).

For the compound `COc1cc(/C=N/O)cc(Br)c1OCc1cccc(Cl)c1`, the inhibition was -41.4%.

With `O=C(Cc1ccc(S(=O)(=O)N2CCOCC2)s1)NCCC(c1ccccc1)c1ccccc1`, the inhibition is 4.8%.

For `O=C(NC1CCCCC1)c1cc([N+](=O)[O-])ccc1N1CCOCC1`, the inhibition is -40.7%.

For `Cc1ccc(N2CCN(C3=NC(=O)/C(=C\c4cccs4)S3)CC2)cc1`, the inhibition is 24.1%.

On to `CC(Oc1ccc(-c2ccccc2)c(F)c1)c1ccn(S(=O)(=O)c2cccc3ccccc23)n1` (centres undefined), for which the inhibition is 1.3%.

Consider `COC(=O)c1ccc(C2C(Oc3ccccc3C)C(=O)N2CCc2ccc(OC)c(OC)c2)cc1` (centres undefined), for which the inhibition is 3.1%.

Take `O=c1c2ccccc2nc2n1C(CSc1ccc(Cl)cc1)CN2` (centres undefined): the inhibition was -15.2%.

In the case of `COc1ccc(C(=O)N2CCc3cc(OC)c(OC)cc3C2c2cccc([N+](=O)[O-])c2)cc1` (centres undefined), the inhibition is -0.9%.

In the case of `Cc1cc(=O)oc2cc(OC(C)C(=O)Nc3ccc(N4CCOCC4)cc3)ccc12` (centres undefined), the inhibition is 0.5%.

Turning to `O=C(CCCN1C(=O)c2cccc3cccc(c23)C1=O)N1CCN(Cc2ccc3c(c2)OCO3)CC1`, the inhibition was 21%.

For `CC1CC(C)CN(S(=O)(=O)c2cccc(C(=O)N3C(=O)c4cccc(N)c4C3=O)c2)C1` (centres undefined), the inhibition is -15.2%.

In the case of `O=C(/C=C/c1ccccc1)N/C(=C/c1ccccc1)C(=O)Nc1ccccc1O`, the inhibition was -50.9%.

For `COc1ccc(OC)c2sc(NC(=O)C3COc4ccccc4O3)nc12` (centres undefined), the inhibition is -2.9%.

For the compound `O=C(CCc1ccc(S(=O)(=O)N2CCOCC2)cc1)Nc1ccc2ccccc2c1`, the inhibition is -5%.

Consider `COc1cc(C2CC(=O)c3cnc(NC(C)=O)nc3C2)cc(OC)c1OC` (centres undefined), for which the inhibition is -1.6%.

Take `Cn1sc(NC(=O)c2ccccc2)nc1=O`: the inhibition was -7.1%.

Turning to `CCCCOC(=O)Nc1sc2nc(C)cc(C)c2c1-n1cccc1`, the inhibition was 14.1%.

As for `COc1cc(C(=S)N2CCOCC2)cc(OC)c1OC(=O)c1cc([N+](=O)[O-])c(C)c([N+](=O)[O-])c1`, the inhibition was -7.7%.

For `Cc1nc(NC2=NC(C(=O)Nc3ccc(Cl)cc3)CC(=O)N2)nc2ccccc12` (centres undefined), the inhibition was 7.9%.

On to `CCCn1nnnc1NC(=O)COc1ccc(Cl)cc1C`, for which the inhibition is 0.8%.

`O=C(CNC(=O)c1ccccc1)NCC(=O)OCc1ccc(Cl)cc1`: the inhibition is -29.4%.

As for `Cc1c(C(=O)NCc2ccccc2)cnn1-c1ccccc1`, the inhibition is -6.2%.

On to `C=CCOc1cccc(CNn2cn[nH]c2=S)c1`, for which the inhibition was 0.7%.

Regarding `N#C/C(=C1/CCCN1)c1ccccn1`, the inhibition is -5.5%.
